Reference: the supplement of paper PMC11732987, “Enantioselective OTUD7B fragment discovery through chemoproteomics screening and high-throughput optimisation” (Communications Chemistry, 2025)
Values without a mark were called inactive.

How the values were obtained:
Experiment in all cases: log2 ratio of Biotin-Ahx-Ub-VS probe labelling (fragment/DMSO); higher = less target engagement (more negative = stronger competition), active = hit call of the paper (q ≤ 0.05, log2 ratio ≤ -1)
Settings in all cases: compound concentration: 200 uM; treatment time: 3 h
USP16 = USP16 (UniProt Q9Y5T5)
Sequence of USP16 (Q9Y5T5 whole entry, looked up, the tested form may be a part): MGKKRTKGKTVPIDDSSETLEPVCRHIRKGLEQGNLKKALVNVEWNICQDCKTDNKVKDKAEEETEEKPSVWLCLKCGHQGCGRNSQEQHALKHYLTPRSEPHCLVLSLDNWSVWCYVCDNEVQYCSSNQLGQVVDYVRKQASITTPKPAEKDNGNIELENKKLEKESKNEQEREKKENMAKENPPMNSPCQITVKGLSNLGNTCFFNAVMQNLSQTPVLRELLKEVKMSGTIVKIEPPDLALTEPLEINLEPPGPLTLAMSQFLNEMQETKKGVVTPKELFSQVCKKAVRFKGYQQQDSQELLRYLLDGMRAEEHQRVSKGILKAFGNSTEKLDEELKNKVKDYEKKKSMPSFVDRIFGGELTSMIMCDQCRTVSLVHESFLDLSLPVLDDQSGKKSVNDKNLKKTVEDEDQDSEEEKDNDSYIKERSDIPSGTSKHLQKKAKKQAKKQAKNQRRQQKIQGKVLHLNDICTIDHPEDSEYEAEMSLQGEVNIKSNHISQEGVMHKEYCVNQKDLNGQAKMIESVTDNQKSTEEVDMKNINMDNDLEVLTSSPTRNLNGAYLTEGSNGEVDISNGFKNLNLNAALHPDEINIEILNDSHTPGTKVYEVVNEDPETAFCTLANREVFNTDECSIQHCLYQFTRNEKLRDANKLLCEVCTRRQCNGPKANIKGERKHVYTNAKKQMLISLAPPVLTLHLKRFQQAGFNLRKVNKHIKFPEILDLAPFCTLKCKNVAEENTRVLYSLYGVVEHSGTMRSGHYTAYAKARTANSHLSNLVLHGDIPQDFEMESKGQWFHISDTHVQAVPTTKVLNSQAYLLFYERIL
Summary of the method: (§1)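 Global-median-normalised Spectronaut label-free quantities were compared by unpaired t-test, and values are average log2 ratios of fragment over vehicle. Only proteins with ≥2 unique peptides were used. HEK293T lysate (495 µg per sample) was treated in triplicate with fragment at 200 µM or vehicle for 3 h and then with Biotin-Ahx-Ub-VS at 0.5 µM final for 1 h. Labelled DUBs were then NeutrAvidin-enriched, digested with LysC and trypsin, and run by diaPASEF LC-MS/MS.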

USP19 = molecular target: T1, USP19 (UniProt O94966)
T1 sequence (whole entry): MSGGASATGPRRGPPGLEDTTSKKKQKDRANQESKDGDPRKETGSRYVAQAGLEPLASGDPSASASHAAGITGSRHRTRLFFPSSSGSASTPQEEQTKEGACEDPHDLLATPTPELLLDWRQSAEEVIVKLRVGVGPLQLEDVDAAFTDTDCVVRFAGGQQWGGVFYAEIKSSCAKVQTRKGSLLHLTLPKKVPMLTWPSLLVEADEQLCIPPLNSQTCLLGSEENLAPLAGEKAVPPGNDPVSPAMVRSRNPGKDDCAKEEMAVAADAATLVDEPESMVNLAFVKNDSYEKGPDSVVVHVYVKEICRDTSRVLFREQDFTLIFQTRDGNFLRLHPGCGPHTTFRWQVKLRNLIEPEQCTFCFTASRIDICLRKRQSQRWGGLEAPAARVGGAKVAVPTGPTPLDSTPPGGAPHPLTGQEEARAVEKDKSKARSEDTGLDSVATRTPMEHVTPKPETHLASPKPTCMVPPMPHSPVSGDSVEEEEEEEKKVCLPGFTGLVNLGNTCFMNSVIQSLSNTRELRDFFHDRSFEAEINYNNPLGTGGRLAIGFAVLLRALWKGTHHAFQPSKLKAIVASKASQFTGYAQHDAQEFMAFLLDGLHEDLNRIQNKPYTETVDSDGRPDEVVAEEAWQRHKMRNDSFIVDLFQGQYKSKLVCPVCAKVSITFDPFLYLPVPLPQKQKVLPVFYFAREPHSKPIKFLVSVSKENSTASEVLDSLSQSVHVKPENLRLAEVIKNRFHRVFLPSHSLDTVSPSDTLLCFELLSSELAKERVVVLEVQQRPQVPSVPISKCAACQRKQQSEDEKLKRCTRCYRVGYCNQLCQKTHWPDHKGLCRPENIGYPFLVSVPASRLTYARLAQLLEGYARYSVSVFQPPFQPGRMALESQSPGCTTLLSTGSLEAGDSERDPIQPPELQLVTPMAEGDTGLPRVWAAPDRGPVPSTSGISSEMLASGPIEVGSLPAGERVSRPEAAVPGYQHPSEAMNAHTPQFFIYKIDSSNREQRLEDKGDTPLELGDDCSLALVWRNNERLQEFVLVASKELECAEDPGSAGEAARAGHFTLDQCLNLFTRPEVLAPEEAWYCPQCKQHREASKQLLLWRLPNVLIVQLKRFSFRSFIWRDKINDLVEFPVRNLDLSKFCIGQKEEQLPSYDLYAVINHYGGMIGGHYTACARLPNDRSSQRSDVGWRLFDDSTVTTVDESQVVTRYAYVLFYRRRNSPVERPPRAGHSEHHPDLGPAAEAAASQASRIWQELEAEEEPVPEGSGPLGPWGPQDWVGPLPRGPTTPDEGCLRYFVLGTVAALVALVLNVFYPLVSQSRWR
Summary of the method: as §1

USP24 = USP24 (UniProt Q9UPU5)
Sequence of USP24 (Q9UPU5 whole entry): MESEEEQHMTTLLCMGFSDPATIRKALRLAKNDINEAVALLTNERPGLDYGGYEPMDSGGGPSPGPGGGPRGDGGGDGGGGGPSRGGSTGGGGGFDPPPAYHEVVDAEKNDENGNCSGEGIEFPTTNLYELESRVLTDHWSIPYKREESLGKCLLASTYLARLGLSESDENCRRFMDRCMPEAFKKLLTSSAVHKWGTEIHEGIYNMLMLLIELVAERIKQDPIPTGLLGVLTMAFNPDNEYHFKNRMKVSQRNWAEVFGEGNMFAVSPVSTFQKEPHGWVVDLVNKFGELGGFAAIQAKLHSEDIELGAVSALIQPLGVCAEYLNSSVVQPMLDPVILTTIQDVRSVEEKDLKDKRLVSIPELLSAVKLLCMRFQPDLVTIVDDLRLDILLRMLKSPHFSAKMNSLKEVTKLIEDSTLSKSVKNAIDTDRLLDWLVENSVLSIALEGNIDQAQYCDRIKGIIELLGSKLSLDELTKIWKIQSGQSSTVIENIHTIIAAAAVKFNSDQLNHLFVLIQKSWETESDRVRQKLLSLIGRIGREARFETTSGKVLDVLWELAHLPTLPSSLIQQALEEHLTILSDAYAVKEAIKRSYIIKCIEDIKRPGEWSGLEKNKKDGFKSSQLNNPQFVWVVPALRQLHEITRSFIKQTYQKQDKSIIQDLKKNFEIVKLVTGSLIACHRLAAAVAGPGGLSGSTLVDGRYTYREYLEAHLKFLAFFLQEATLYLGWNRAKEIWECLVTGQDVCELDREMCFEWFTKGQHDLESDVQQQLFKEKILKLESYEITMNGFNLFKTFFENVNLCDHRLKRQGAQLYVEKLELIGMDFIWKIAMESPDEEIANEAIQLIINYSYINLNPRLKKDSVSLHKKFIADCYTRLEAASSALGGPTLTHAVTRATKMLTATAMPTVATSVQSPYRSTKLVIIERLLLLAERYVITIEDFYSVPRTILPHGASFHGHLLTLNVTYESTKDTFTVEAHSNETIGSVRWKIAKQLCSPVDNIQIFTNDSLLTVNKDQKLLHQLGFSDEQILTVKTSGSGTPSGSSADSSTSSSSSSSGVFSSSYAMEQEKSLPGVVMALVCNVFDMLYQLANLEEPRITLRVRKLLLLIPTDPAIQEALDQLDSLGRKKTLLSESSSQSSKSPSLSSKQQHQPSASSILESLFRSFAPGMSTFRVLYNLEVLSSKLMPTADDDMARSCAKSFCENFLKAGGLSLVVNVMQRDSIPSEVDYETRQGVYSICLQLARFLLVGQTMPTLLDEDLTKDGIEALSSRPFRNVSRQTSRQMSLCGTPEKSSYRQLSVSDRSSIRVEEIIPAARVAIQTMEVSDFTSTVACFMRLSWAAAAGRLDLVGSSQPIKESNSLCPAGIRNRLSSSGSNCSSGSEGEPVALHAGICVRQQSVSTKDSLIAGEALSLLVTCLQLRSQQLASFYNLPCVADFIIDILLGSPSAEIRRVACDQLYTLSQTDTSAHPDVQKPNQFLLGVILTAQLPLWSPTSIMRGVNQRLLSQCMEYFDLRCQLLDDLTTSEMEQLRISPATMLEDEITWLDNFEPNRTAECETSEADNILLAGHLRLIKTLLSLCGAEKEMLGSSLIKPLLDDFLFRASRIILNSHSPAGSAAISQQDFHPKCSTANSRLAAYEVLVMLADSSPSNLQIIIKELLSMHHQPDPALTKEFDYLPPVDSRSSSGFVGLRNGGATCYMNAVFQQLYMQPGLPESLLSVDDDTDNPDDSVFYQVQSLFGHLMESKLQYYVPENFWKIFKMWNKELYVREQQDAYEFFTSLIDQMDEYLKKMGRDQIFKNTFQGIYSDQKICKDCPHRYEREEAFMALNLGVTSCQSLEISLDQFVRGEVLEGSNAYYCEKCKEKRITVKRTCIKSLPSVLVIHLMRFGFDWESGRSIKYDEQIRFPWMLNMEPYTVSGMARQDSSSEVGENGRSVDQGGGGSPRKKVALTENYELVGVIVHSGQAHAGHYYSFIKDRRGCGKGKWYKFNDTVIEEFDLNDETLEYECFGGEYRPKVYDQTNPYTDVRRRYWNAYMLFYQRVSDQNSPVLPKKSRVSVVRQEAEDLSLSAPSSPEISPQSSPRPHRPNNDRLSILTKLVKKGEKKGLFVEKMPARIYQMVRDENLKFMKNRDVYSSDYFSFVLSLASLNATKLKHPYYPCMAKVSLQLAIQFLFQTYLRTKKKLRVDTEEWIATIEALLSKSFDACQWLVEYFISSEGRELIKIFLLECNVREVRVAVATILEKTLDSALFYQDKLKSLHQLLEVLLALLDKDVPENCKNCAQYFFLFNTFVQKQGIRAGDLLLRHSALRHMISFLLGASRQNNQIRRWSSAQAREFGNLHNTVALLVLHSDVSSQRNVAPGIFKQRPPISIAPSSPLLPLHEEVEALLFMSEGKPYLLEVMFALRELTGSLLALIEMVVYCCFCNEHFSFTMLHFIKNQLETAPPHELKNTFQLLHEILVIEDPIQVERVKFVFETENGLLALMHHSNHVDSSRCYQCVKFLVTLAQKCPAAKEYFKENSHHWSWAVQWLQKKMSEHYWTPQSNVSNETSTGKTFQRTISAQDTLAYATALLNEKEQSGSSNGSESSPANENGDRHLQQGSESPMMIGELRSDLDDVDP
Summary of the method: as §1

USP25 = molecular target: T2, USP25 (UniProt Q9UHP3)
T2 sequence (whole entry): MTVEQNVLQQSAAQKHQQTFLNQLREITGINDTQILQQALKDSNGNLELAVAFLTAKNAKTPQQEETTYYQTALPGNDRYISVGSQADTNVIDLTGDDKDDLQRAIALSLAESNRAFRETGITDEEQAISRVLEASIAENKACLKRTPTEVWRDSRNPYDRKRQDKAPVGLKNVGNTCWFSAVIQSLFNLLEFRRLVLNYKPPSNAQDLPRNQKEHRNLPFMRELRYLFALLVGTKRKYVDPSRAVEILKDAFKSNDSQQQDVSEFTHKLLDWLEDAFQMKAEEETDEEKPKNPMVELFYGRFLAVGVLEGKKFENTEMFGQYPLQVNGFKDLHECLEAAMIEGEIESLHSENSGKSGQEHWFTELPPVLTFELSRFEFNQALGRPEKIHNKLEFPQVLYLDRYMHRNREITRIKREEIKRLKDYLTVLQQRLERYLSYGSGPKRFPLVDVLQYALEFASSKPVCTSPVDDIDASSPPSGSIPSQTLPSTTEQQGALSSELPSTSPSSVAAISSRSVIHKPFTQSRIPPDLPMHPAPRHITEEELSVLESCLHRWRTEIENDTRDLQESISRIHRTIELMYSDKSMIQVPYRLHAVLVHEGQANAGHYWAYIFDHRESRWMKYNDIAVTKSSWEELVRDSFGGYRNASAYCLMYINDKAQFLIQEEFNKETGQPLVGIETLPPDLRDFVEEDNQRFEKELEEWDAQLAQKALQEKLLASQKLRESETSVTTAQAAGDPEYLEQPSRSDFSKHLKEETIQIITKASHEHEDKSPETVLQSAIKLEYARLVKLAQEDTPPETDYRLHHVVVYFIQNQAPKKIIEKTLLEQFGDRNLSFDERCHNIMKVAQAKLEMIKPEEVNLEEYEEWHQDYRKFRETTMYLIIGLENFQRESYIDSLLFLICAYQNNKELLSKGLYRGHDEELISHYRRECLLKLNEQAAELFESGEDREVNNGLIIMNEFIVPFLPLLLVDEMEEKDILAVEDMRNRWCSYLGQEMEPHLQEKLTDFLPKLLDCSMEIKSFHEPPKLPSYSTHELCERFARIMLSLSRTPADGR
Summary of the method: as §1

USP28 = molecular target: T3, USP28 (UniProt Q96RU2)
T3 sequence (whole entry): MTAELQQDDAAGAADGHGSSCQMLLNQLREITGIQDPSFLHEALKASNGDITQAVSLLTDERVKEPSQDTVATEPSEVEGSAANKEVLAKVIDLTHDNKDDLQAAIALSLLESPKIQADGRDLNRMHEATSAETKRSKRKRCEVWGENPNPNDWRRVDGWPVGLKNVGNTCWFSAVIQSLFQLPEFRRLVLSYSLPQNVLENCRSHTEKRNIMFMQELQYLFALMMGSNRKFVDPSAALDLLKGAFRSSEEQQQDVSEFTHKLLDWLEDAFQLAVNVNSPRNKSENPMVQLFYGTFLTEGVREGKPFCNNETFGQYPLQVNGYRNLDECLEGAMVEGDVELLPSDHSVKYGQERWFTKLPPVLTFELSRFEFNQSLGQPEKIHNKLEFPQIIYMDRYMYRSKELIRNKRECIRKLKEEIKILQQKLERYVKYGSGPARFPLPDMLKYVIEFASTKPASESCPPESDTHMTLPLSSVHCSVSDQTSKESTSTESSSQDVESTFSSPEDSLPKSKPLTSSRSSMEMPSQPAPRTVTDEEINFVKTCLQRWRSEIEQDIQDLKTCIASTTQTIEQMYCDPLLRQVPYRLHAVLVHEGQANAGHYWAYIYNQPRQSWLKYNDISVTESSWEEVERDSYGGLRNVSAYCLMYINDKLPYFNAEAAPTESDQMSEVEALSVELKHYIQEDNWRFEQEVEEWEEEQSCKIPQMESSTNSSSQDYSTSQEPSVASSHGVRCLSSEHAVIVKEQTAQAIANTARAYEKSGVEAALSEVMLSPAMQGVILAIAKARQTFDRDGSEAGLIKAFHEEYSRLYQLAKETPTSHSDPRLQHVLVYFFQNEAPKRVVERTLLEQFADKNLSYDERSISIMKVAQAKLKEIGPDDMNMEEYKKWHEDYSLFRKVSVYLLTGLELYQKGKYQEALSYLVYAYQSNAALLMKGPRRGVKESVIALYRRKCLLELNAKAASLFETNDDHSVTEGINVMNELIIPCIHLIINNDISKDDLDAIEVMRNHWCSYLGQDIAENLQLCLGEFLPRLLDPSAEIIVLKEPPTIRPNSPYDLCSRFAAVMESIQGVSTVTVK
Summary of the method: as §1

In the case of `CC(NC(=O)CCl)c1csc(-c2ccccc2)n1.Cl` (stereo not given), the “log2 ratio of Biotin-Ahx-Ub-VS probe labelling” value (shortened to “log2 ratio”) (USP16) is reported as -1.03 (active), the “log2 ratio” value (USP19) is reported as -0.563 and the “log2 ratio” value (USP24) is reported as -0.822. The “log2 ratio” value (USP25) was -0.638 and the “log2 ratio” value (USP28) was -1.79 (active).
